The whole screen tested about 24,000 compounds, of which about 180 (0.75%) were called active. Rule as the data show it: active = inhibition above about 30%; inconclusive = no clear call, values can overlap the other calls; inactive = below that. Many of the other results were omitted from the sample, so actives are more common in it than they were.
target: fMet-Leu-Phe receptor (Homo sapiens) (UniProt P21462); experiment: human FPR ligands by binding competition, primary screen, cell-based, FPRL1 counter-screen, flow cytometry (AID 440); conditions: FPR-expressing cells, fluorescent ligand binding, active compounds read high, concentration not given here;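 also: 0% = buffer wells and 100% = receptor blocker peptide wells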
Sequence (P21462 whole entry, looked up): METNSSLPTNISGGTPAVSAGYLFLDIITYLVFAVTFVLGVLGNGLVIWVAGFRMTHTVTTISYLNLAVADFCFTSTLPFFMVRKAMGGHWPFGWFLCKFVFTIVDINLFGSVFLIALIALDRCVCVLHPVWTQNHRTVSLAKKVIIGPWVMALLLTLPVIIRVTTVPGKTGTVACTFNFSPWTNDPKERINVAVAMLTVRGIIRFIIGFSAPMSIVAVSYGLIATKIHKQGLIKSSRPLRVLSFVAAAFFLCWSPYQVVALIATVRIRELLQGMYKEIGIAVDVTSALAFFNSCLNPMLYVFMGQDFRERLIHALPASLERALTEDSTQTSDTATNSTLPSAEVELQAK

SMILES	inhibition
COc1cc(C2C(C(=O)c3sc(C)nc3C)=C(O)C(=O)N2CCN(C)C)cc(OC)c1OC (stereo unspecified)	3.4% (inactive)
COCc1cc(C)nc(SCC(=O)Nc2cccc(C)c2)c1C#N	-8.6% (inactive)
O=C(O)Cc1ccc(NC(=O)C2CCCCC2C(=O)O)cc1 (stereo unspecified)	-9.4% (inactive)
COc1ccc(NC(=O)c2c(SC)nsc2SC)cc1	2.1% (inactive)
O=C(CSc1nnc(Cn2cnc3ccccc32)o1)c1ccccc1	1.9% (inactive)
C=CCN(CC=C)C(=O)CN1C(=O)c2ccccc2C1=O	13.3% (inactive)
Cc1cc(Nc2ccc(Br)cc2F)n2ncnc2n1	-4.7% (inactive)
CC(=O)c1cccc(S(=O)(=O)N2CCC(n3nnc4cc(F)ccc43)CC2)c1	9.5% (inactive)
O=C(O)C1CCCCC1C(=O)Nc1ccc(Cl)cc1 (stereo unspecified)	-10.1% (inactive)
CCOC(=O)CN1CC23C=CC(O2)C(C(=O)Nc2ccc(F)cc2)C3C1=O (stereo unspecified)	-4.5% (inactive)
CCOC(=O)N1CCN(C(=O)CSc2nnc(-c3c[nH]c4ccccc34)n2CCOC)CC1	8.4% (inactive)
CN(C)S(=O)(=O)c1ccc(Oc2ccc(S(=O)(=O)N(C)C)cc2)cc1	-1.8% (inactive)
CCOc1ccc2c(=O)c(-c3ccc4c(c3)OCCCO4)c(C)oc2c1	-4.1% (inactive)
O=C(C1=C(O)C(=O)N(c2ncccn2)C1c1cccs1)c1ccco1 (stereo unspecified)	-4.1% (inactive)
OCc1n[nH]c(CO)n1	1.3% (inactive)
CCOc1cc2c(cc1OCC)C(C(=O)O)C(c1ccc(OC)c(O)c1)N(C)C2=O (stereo unspecified)	12.3% (inactive)
COc1ccc2c(CC(=O)Nc3nnc(C4CC4)s3)coc2c1	-3.4% (inactive)
N#CCCN1CCN(S(=O)(=O)c2ccc(S(=O)(=O)NC3CC3)cc2)CC1	-1.2% (inactive)
COC(=O)CNS(=O)(=O)c1ccc(Cc2ccc(S(=O)(=O)NCC(=O)OC)cc2)cc1	-3.3% (inactive)
CCOC(=O)N1CCC(NC(=O)Cn2cc3c(n2)CCCCC3)CC1	0% (inactive)
CCOc1ccc(NC(=O)CCS(=O)(=O)c2cccc3nsnc23)cc1	7.6% (inactive)
COc1cc(C2C(C(=O)Nc3ccc(F)cc3)=C(C)Nc3nc(CCCO)nn32)cc(OC)c1OC (stereo unspecified)	-4.8% (inactive)
Cc1cc(N2C(=O)C(=O)/C(=C(/O)c3ccc(Cl)cc3)C2c2cccc(Br)c2)no1 (stereo unspecified)	3.2% (inactive)
c1ccc(COc2nsnc2N2CCOCC2)cc1	-1.9% (inactive)

SMILES	inhibition
Cc1ccc2nc(NC(=O)C3CCN(S(=O)(=O)c4ccc5c(c4)oc(=O)n5C)CC3)sc2c1	-18.8% (inactive)
CCCC(=O)C1=C(N(C)c2ccccc2)CC(C)(C)C(C(=O)OC)C1=O (stereo unspecified)	1.9% (inactive)
CCCS(=O)(=O)N1CCC(C(=O)NCCCN(C)Cc2ccccc2)CC1	-2.3% (inactive)
COCCCN1C(=O)C(=O)/C(=C(/O)c2ccc3c(c2)CC(C)O3)C1c1cccnc1 (stereo unspecified)	33.5% (active)
CCOC(=O)c1cc(NC(=O)SCC(=O)O)c(C)nc1C	3.8% (inactive)
COc1ccc(-c2nc(CS(=O)CC(=O)NCc3cccnc3)c(C)o2)cc1OC (stereo unspecified)	7.2% (inactive)
COc1ccccc1C1/C(=C(/O)c2ccc(C)cc2)C(=O)C(=O)N1Cc1ccco1 (stereo unspecified)	4.3% (inactive)
O=C1c2ccccc2C(O)N1Cc1ccccc1 (stereo unspecified)	-3.5% (inactive)
Cc1cc(Nc2cccc(F)c2)n2ncnc2n1	-3.6% (inactive)
CC(=O)C1=C(O)C(=O)N(c2ccc(S(N)(=O)=O)cc2)C1c1ccccc1F (stereo unspecified)	-10.4% (inactive)
O=c1c(-c2ccccc2)coc2c(CN3CCOCC3)c(O)ccc12	-5.5% (inactive)
CCOC(=O)c1oc2ccccc2c1NC(=O)c1cccs1	-2.1% (inactive)
Cc1ccnc(N2C(=O)c3ccccc3C2Nc2ccc3c(c2)OCCO3)c1 (stereo unspecified)	-0.2% (inactive)
Cc1cc(=O)oc(C)c1C(=O)NCc1ccc(F)cc1	-12.6% (inactive)
COCCNC(=O)Cn1cc2c(n1)CCCCC2	-5.5% (inactive)
O=C1CC(c2ccccc2)CC(O)=C1C=NCCN1CCOCC1 (stereo unspecified)	9.7% (inactive)
O=C(NCc1ccco1)C1CCCN(S(=O)(=O)c2cccc3nonc23)C1 (stereo unspecified)	-5.3% (inactive)
COc1ccc(/C(O)=C2/C(=O)C(=O)N(CCCN(C)C)C2c2ccccc2)cc1OC (stereo unspecified)	-8.5% (inactive)
Cc1cc(C)nc(-n2nc(C)cc2NC(=O)c2ccc(Br)o2)n1	-6.1% (inactive)
Cc1ccc(NC(=O)c2nc[nH]c2C(=O)N2CCCCC2)c(C(=O)c2ccccc2)c1	-3.6% (inactive)
CC1=C(C(=O)OCc2ccccc2)C(c2ccco2)n2ncnc2N1 (stereo unspecified)	-4.9% (inactive)
O=C(CCN1C(=O)c2ccccc2C1=O)NCCN1CCOCC1	-4.5% (inactive)
CCOc1ccc(CC(=O)Nc2ccc(S(=O)(=O)Nc3cc(C)on3)cc2)cc1OCC	-0.6% (inactive)
COc1c(F)c(F)c(C(=O)O)c(Nc2ccccc2C)c1F	-4.8% (inactive)

SMILES	inhibition
COCCOC(=O)C1=C(C)NC(=O)CC1c1cc2c(cc1Br)OCO2 (stereo unspecified)	-1.8% (inactive)
O=C(Cn1nc(Cc2cccnc2)c2ccccc2c1=O)NCC1CCCO1 (stereo unspecified)	0.4% (inactive)
CC(=O)Nc1cc(C(=O)O)ccc1S(=O)(=O)c1ccc(Cl)cc1	-2.3% (inactive)
CCOC(=O)C1(C(F)(F)F)N=C(N(C)C)OC(N(C)C)=N1	-1.4% (inactive)
CCOC(=O)C1CCN(C(=O)CSc2cc(=O)n(C)c3ccccc23)CC1	-1.5% (inactive)
CCCC(=O)Nc1nnc(CC(=O)OCC)s1	9.1% (inactive)
O=C(CS(=O)(=O)c1cn(Cc2ccc(Cl)cc2)c2ccccc12)N1CCOCC1	15% (inactive)
CCC(=O)N1CCN=C1SCc1ccc(F)cc1	0% (inactive)
Cc1nn(C)c(C)c1S(=O)(=O)N1CCc2ccccc21	8.9% (inactive)
CCC(C)(NC(=O)c1ccccn1)C(=O)NC1CCCCC1 (stereo unspecified)	6.6% (inactive)
COc1cc2c(cc1NC(=O)CN1CCN(S(=O)(=O)c3ccc(F)cc3)CC1)oc1ccccc12	2.8% (inactive)
CCn1ncc(C2=NOC(C(=O)Nc3ccccc3C(=O)OC)C2)c1C (stereo unspecified)	5.9% (inactive)
CCOC(=O)Cn1c2c(c(-c3ccccc3OC)cc1=O)CCCC2	10.1% (inactive)
O=C(Cn1c(=O)n(Cc2ccco2)c(=O)c2ccccc21)NCC1CCCO1 (stereo unspecified)	5.8% (inactive)
CCOc1cccc(/C(O)=C2/C(=O)C(=O)N(CCOC)C2c2ccncc2)c1 (stereo unspecified)	4.6% (inactive)
O=C(Nc1ccccc1C(=O)N1CCOCC1)C1CCC(=O)N1C1CCCC1 (stereo unspecified)	-0.6% (inactive)
Cc1cccn2c(=O)c3cc(C(=O)NCc4ccccn4)n(C)c3nc12	-5.1% (inactive)
Cc1nc2ccc(S(=O)(=O)NCC(=O)NCCN3CCCCC3C)cc2s1 (stereo unspecified)	-4.2% (inactive)
O=C(Nc1ccccc1)N(Cc1cccnc1)Cc1ccco1	4.3% (inactive)
CCC(C)(C(=O)NC1CCCC1)N(C(=O)CNC(C)=O)c1ccc(C)cc1 (stereo unspecified)	5.8% (inactive)
COc1ccccc1N1CCN(C(=O)c2c(-c3c(Cl)cccc3Cl)noc2C)CC1	6.9% (inactive)
COc1ccc(C(=O)Nc2nncs2)c(OC)c1	5.3% (inactive)
CCOc1ccc(N(CC(=O)NCc2ccc(OC)cc2)S(=O)(=O)c2c(C)noc2C)cc1	-3.8% (inactive)
CC1CCN(c2oc(-c3ccccc3F)nc2C#N)CC1	-10.3% (inactive)

SMILES	inhibition
Cc1cc(Cl)c(S(=O)(=O)Nc2ccc3c(c2)OCCO3)cc1OCC(N)=O	-7.6% (inactive)
COc1ccc(C2CC(c3ccc(Cl)cc3Cl)Nc3nc(N)nn32)cc1OC (stereo unspecified)	6.7% (inactive)
COc1ccc(CNC(=O)C2CCN(S(=O)(=O)N3CCOCC3)CC2)cc1	-0.9% (inactive)
COc1ccc(CN2C(=O)CN=C2Nc2ccc(C)cc2C)cc1	6.5% (inactive)
O=C(Nc1ccn(Cc2ccc(F)cc2)n1)c1ccncc1	-7.7% (inactive)
CCn1ncc(Br)c1C(=O)Nc1cc(C)ccc1F	0.8% (inactive)
CCOC(=O)c1oc2c(CN3CCN(C)CC3)c(O)ccc2c(=O)c1-c1ccc(Br)cc1	-5.9% (inactive)
COc1ccc(C(=O)NC(=O)CSc2nnc(-c3ccco3)n2-c2ccccc2)cc1	-1.4% (inactive)
CCOC(=O)c1[nH]c2c(c1C)C(=O)CC(c1ccc(N(C)C)cc1)C2 (stereo unspecified)	9% (inactive)
O=C(OCc1ccccc1F)c1ccc2c(c1)OCCO2	3.6% (inactive)
N#CCCN1CCN(S(=O)(=O)c2ccc(S(=O)(=O)N3CCCC3)cc2)CC1	-3.3% (inactive)
Cc1cc(C(=O)O)c(S(C)(=O)=O)s1	-3.8% (inactive)
COc1cccc(N2C(=O)CC(N3CCN(S(=O)(=O)c4ccccc4)CC3)C2=O)c1 (stereo unspecified)	-0.8% (inactive)
O=C1C(=O)N(CCN2CCOCC2)C(c2ccccn2)/C1=C(/O)c1ccc(Cl)cc1 (stereo unspecified)	13.6% (inactive)
O=C(COC(=O)c1ccccc1C(=O)c1ccccc1)c1ccco1	-1% (inactive)
CCOc1cccc(-c2nnc3sc(COc4ccc(OC)cc4)nn23)c1	-4.8% (inactive)
COC(=O)c1c(-c2ccc(C)cc2)csc1N	7% (inactive)
Cc1ccc(C)c(N(CC(=O)NCc2ccco2)C(=O)CCC(=O)Nc2ccccn2)c1	19% (inactive)
COc1ccccc1CNC(=O)CCn1c(=O)sc2ccccc21	1.8% (inactive)
Cc1noc(C)c1S(=O)(=O)N(CC(=O)Nc1ccc2c(c1)OCCO2)c1ccc(C(C)C)cc1	0.9% (inactive)
Cn1c(C(=O)N2CCC(C(N)=O)CC2)cc2c(=O)n(C)c3ccccc3c21	-1% (inactive)
O=C(c1ccccc1)c1cccn1CC(=O)N1CCN(c2ccc(F)cc2)CC1	0.2% (inactive)
O=C(CCSCCc1ccccn1)Nc1nccs1	2.6% (inactive)
O=C(Nc1c2c(nn1-c1ccc(F)cc1)CS(=O)C2)C12CC3CC(CC(C3)C1)C2 (stereo unspecified)	-5.4% (inactive)
